Experiment [1] in a line: inhibitors of TNFa-induced NFkB p65 translocation, primary screen, imaging, HUVEC, MLSMR starter and 10KST1 sets (AID 438;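 active means inhibition above 20% together with a positive visual image hit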;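 further: compound added about 3h40 before a 20 min TNFalpha stimulation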;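 on inhibition: signal is the nuclear over cytoplasmic p65 intensity ratio per well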). Particulars: HUVEC TNFa-induced p65 nuclear translocation; cell count: measured here: nuclei count (cytotoxicity indicator), at 2.08 µM; inhibition: at 2 µM, stronger effect = higher value, 0% TNFa-plus-vehicle, 100% no-TNFa wells.
A short description of experiment [2]: inhibitors of mutant huntingtin aggregation, primary screen, imaging, exon1htt(103Q)mCFP cells, high-content imaging (AID 483;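 active means visual image review flags a hit and inhibition of aggregation exceeds 20%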;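 further: compound exposure lasted 3 days before fixation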;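 on nuclei count: percent of the per-plate median nuclei count of sample wells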). Particulars: exon1htt(103Q)mCFP cell line, aggregate imaging, at 2 µM; inhibition of aggregation: stronger effect = higher value; nuclei count: measured here: cell count, toxicity.
Experiment [3] can be described thus: inhibitors of E-selectin induction by TNFa, primary screen, imaging, HUVEC, immunofluorescence, MLSMR starter and 10KST1 sets (AID 487).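 On inhibition: signal is fraction of cell area covered by stained E-selectin grains.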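 On nuclei count: 100% = median nuclei count of all wells on the same plate.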 Particulars: HUVEC TNFalpha-induced E-selectin immunofluorescence imaging, at 2 µM; inhibition: stronger effect = higher value; nuclei count: measured here: cell number, toxicity.
Experiment [4] deals with Voltage-gated potassium channel subunit beta-2 (Rattus norvegicus) (UniProt P62483). In words: KvBeta enzyme negative modulators, primary screen, biochemical, NADPH fluorescence (AID 622;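 active means fluorescence slope higher than the sample average by over 3 SD, cut at about -0.22 in these data, passing the limit was not always enough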;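 further: slope of raw intensity against log time taken from 70 to 1610 s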). Particulars: recombinant KvBeta, 4-cyanobenzaldehyde reduction, at 10 µM, stronger effect = higher value.
The target is the same in experiment [5]. As to the kind of experiment: KvBeta positive modulators, primary screen, biochemical, NADPH fluorescence (AID 623;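 active means NADPH fluorescence slope more negative than the mean of all samples by about 3 SD, 99.7% confidence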;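 further: fluorescence intensity change per second fitted from 20 to 320 s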). Particulars: Recombinant KvBeta, NADPH fluorescence decrease slope, 10 min; at 10 µM; stronger effect = lower value.
In experiment [6] the target is Alpha-2C adrenergic receptor (Homo sapiens) (UniProt P18825). In words: modulators of alpha2C/GIRK thallium flux, primary screen, cell-based, HEK293 alpha2C/GIRK1/2 (AID 624;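 active means fluorescence slope after compound addition differing from the mean of all screened samples at 99.7% confidence, in either direction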;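 further: slope of fluorescence ratio to pre-addition baseline per second over 15 to 24 s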). Particulars: thallium flux BTC fluorescence, at 10 µM, actives lie on both sides.
Experiment [7] can be described thus: inhibitors of Sendai virus-induced IRF3 signaling, primary screen, TLR/RLR signaling modifier project, cell-based, Sendai virus stimulus, luciferase, 10K MLSCN set (AID 602276;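 active means inhibition at or above 50% at 10 µM; inactive means inhibition below 50%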;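 further: firefly luciferase from ISG56 promoter only with Renilla not read in this screen; 0% = Sendai virus plus DMSO and 100% = medium plus DMSO without virus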). Particulars: HEK293 RL24 IRF3 luciferase reporter, at 10 µM, stronger effect = higher value. (A reporter such as luciferase makes a cellular process visible.)
Experiment [8] in a line: inhibitors of poly I:C-induced TLR3 signaling, primary screen, cell-based, poly I:C stimulus, luciferase, 10K MLSCN set (AID 602277;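 active means inhibition of the reporter signal at or above 50%; inactive means inhibition below 50%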). Particulars: HEK293-TLR3 RL24 IRF3 luciferase reporter, at 10 µM, stronger effect = higher value.

Activity calls are given as the source filed them.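 How the source made its calls, unless noted: active means visually confirmed hit in the image check and inhibition above 20%; inconclusive means visually confirmed hit but inhibition not above 20%; inactive means no visual hit in the image check.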 Where a SMILES comes first, the peptide text is derived from it. The star is where a group is joined. Boc = CC(C)(C)OC(=O)*

Here are results for 14 compounds from PubChem BioAssay.

Chain of Alpha-2C adrenergic receptor (Homo sapiens) (P18825 whole entry, looked up): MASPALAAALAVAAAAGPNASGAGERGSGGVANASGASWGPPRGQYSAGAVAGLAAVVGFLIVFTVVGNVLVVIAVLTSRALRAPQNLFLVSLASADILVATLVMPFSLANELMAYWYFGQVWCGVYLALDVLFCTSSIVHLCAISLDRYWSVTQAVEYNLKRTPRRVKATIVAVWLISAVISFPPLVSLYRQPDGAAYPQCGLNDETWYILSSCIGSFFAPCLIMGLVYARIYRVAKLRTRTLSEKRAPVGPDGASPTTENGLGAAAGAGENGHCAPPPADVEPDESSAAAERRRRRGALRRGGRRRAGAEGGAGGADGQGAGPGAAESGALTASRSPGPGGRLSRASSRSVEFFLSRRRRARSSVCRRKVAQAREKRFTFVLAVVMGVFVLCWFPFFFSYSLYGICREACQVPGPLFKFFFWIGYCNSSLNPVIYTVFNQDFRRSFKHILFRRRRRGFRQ
Chain of Voltage-gated potassium channel subunit beta-2 (Rattus norvegicus) (P62483 whole entry, looked up): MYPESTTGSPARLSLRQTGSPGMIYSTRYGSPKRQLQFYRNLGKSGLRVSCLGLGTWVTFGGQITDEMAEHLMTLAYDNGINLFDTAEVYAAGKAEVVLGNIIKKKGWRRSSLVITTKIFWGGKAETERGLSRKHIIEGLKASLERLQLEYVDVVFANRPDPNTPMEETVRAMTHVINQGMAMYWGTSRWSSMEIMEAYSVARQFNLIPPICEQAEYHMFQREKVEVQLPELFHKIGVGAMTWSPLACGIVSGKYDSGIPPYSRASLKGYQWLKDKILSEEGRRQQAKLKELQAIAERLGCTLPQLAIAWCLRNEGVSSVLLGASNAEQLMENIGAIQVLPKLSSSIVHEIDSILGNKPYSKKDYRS

As to `CCOC(=O)C1C2C=CC3(CN(Cc4ccco4)C(=O)C13)O2` (centres undefined), the cell count in experiment [1] stood at 480. Moreover, the inhibition – broadly, the relative decrease from the control value, in per cent – in experiment [1] was 5.5% (inactive); in experiment [3] it was -57.8% (inactive); in experiment [7], 13.9% (inactive); in experiment [8] it was 21.7% (inactive). Further, in experiment [2], the inhibition of aggregation is 16.2% (inactive). In addition, the nuclei count in experiment [2] was found to be 114%; in experiment [3], 115%. The fluorescence slope in experiment [4] is -0.469 (inactive). For the same compound, the NADPH fluorescence slope in experiment [5] was -6.4e-05 (inactive). In experiment [6], the slope was 0.00537 (inactive).
For `Cc1nc(SCC(=O)CC(=O)OC(C)C)c(C#N)c(C)c1C`, in experiment [1], the cell count was 718. Besides, the inhibition is -3.5% (inactive) in experiment [1], 34.6% (inactive) in experiment [3], 5.7% (inactive) in experiment [7] and -3.09% (inactive) in experiment [8]. The inhibition of aggregation in experiment [2] was -22.8% (inactive). For the same compound, the nuclei count was found to be 118% in experiment [2] and 99.8% in experiment [3]. Further, the fluorescence slope in experiment [4] is -0.332 (inactive). The NADPH fluorescence slope in experiment [5] is 1.6e-05 (inactive). For the same compound, the slope in experiment [6] was 0.00527 (inactive).
In the case of `Cc1onc(-c2ccccc2Cl)c1C(=O)Nc1cccnc1`, in experiment [1], the cell count was found to be 286. For the same compound, the inhibition was -2.3% (inactive) in experiment [1], -78.5% (inactive) in experiment [3], 0.844% (inactive) in experiment [7] and 32.2% (inactive) in experiment [8]. Further, in experiment [2], the inhibition of aggregation is 1.8% (inactive). The nuclei count in experiment [2] came to 106%; in experiment [3], 148%. Besides, the fluorescence slope in experiment [4] is -0.452 (inactive). Besides, the NADPH fluorescence slope in experiment [5] is 2.6e-05 (inactive). Moreover, the slope in experiment [6] was 0.00566 (inactive).
For the compound `C[C@H](NC(=O)NCc1cccs1)C(=O)O`, the cell count in experiment [1] came out at 378. For the same compound, the inhibition was 4.3% (inactive) in experiment [1], -52.5% (inactive) in experiment [3], 5.25% (inactive) in experiment [7] and 4.63% (inactive) in experiment [8]. The inhibition of aggregation in experiment [2] is -9.8% (inactive). Besides, the nuclei count worked out at 102% in experiment [2] and 72.1% in experiment [3]. Moreover, the fluorescence slope in experiment [4] was -0.576 (inactive). For the same compound, the NADPH fluorescence slope in experiment [5] was -5.7e-05 (inactive). The slope in experiment [6] is 0.00368 (inactive).
Consider `CC(C)(C)OC(=O)N1CCCC1C(=O)NC(Cc1ccccc1)C(=O)O` (stereo not drawn) (Boc-Pro-Phe-OH; configuration not given here), for which the cell count in experiment [1] is 431. Besides, the inhibition in experiment [1] is 1% (inactive); in experiment [3], 21.6% (inactive); in experiment [7] it was 12.2% (inactive); in experiment [8] it was 17.2% (inactive). The inhibition of aggregation in experiment [2] was 4.3% (inactive). Further, the nuclei count in experiment [2] worked out at 99.5%; in experiment [3], 101%. The fluorescence slope in experiment [4] was -0.607 (inactive). Also, the NADPH fluorescence slope in experiment [5] is 1.1e-05 (inactive). In addition, the slope in experiment [6] was 0.00669 (inactive).
As for `O=C(NCc1cccnc1)C1CCCN(S(=O)(=O)c2ccc(Cl)cc2)C1` (centres undefined), the cell count in experiment [1] turned out to be 638. Also, the inhibition is -48% (inactive) in experiment [1], -19.2% (inactive) in experiment [3], -7.82% (inactive) in experiment [7] and -2.22% (inactive) in experiment [8]. For the same compound, the inhibition of aggregation in experiment [2] is -4.5% (inactive). Besides, the nuclei count stood at 98% in experiment [2] and 104% in experiment [3]. Further, the fluorescence slope in experiment [4] was -0.601 (inactive). Besides, the NADPH fluorescence slope in experiment [5] was -4.7e-05 (inactive). The slope in experiment [6] was 0.00732 (inactive).
As for `CC(NC(=O)c1noc2c1CCCCC2)c1ccccc1` (centres undefined), in experiment [1], the cell count turned out to be 936. Moreover, the inhibition was 6.9% (inactive) in experiment [1], -24.9% (inactive) in experiment [3], -24.9% (inactive) in experiment [7] and -53.9% (inactive) in experiment [8]. Moreover, the inhibition of aggregation in experiment [2] was -5% (inactive). For the same compound, the figures for the nuclei count in experiment [2] and in experiment [3] were 154% and 126%, respectively. The fluorescence slope in experiment [4] is -0.618 (inactive). In experiment [5], the NADPH fluorescence slope is -3.4e-05 (inactive). The slope in experiment [6] is 0.00631 (inactive).
As to `O=C1c2ccccc2C(=O)N1CNc1ccccc1`, the cell count in experiment [1] was 425. Moreover, the inhibition was -2.7% (inactive) in experiment [1], -144% (inactive) in experiment [3], 7.68% (inactive) in experiment [7] and -8.22% (inactive) in experiment [8]. In addition, the inhibition of aggregation in experiment [2] was -3.7% (inactive). For the same compound, the nuclei count in experiment [2] worked out at 112%; in experiment [3], 118%. In experiment [4], the fluorescence slope is -0.603 (inactive). Further, in experiment [5], the NADPH fluorescence slope was -1.7e-05 (inactive). For the same compound, in experiment [6], the slope is 0.00312 (inactive).
With `Cn1c(=O)c2c(nc(CN3CCCCC3)n2CCCc2ccccc2)n(C)c1=O`, the cell count in experiment [1] stood at 431. Moreover, the inhibition in experiment [1] was 10.1% (inactive); in experiment [3], 38.4% (inactive); in experiment [7] it was 15.4% (inactive); in experiment [8], 44.7% (inactive). In addition, in experiment [2], the inhibition of aggregation is -30.7% (inactive). In addition, the nuclei count in experiment [2] and in experiment [3] was 102% throughout. In addition, the fluorescence slope in experiment [4] was -0.46 (inactive). Further, in experiment [5], the NADPH fluorescence slope was -9.8e-06 (inactive). For the same compound, the slope in experiment [6] is 0.00664 (inactive).
Turning to `CCC(C)(C(=O)NC1CCCC1)N(C(=O)c1cnccn1)c1c(C)n(C)n(-c2ccccc2)c1=O` (centres undefined), the cell count in experiment [1] is 568. Moreover, the inhibition in experiment [1] was 3.8% (inactive); in experiment [3] it was 15.6% (inactive); in experiment [7], -1.44% (inactive); in experiment [8], 9.08% (inactive). Further, the inhibition of aggregation in experiment [2] is 7% (inactive). Besides, the nuclei count in experiment [2] came to 91.3%; in experiment [3], 89.6%. Besides, the fluorescence slope in experiment [4] was -0.471 (inactive). The NADPH fluorescence slope in experiment [5] is -0.000132 (inactive). Moreover, the slope in experiment [6] is 0.00518 (inactive).
On to `COc1cccc(-c2cc(C(=O)N3CCc4ccccc4C3)no2)c1`, for which the cell count in experiment [1] was 550. The inhibition in experiment [1] was -17% (inactive); in experiment [3], 18.5% (inactive); in experiment [7], -3.65% (inactive); in experiment [8] it was 13.4% (inactive). Besides, in experiment [2], the inhibition of aggregation is 1% (inactive). Moreover, the nuclei count in experiment [2] turned out to be 111%; in experiment [3] it was 99.8%. For the same compound, the fluorescence slope in experiment [4] is -0.445 (inactive). Further, the NADPH fluorescence slope in experiment [5] was 7.7e-06 (inactive). Also, the slope in experiment [6] was 0.0069 (inactive).
Consider `COc1cccc(C(=O)NC2=NCCS2)c1`, for which, in experiment [1], the cell count turned out to be 400. Also, the inhibition in experiment [1] is -13.2% (inactive); in experiment [3] it was -56.9% (inactive); in experiment [7], -13.2% (inactive); in experiment [8], -61.5% (inactive). Further, the inhibition of aggregation in experiment [2] is 29.5% (inactive). Also, the nuclei count is 71.6% in experiment [2] and 131% in experiment [3]. Moreover, the fluorescence slope in experiment [4] was -0.496 (inactive). Besides, the NADPH fluorescence slope in experiment [5] is -3.2e-05 (inactive). In addition, the slope in experiment [6] was 0.00469 (inactive).
Consider `CCn1c(SCC(=O)Nc2ccc3c(c2)OCO3)nnc1-c1ccccc1O`, for which the cell count in experiment [1] was determined as 468. Also, the inhibition in experiment [1] was -6.3% (inactive); in experiment [3], -143% (inactive); in experiment [7], 11.9% (inactive); in experiment [8], 0.128% (inactive). Moreover, the inhibition of aggregation in experiment [2] was 2% (inactive). In addition, the nuclei count was 113% in experiment [2] and 151% in experiment [3]. Moreover, the fluorescence slope in experiment [4] was -0.5 (inactive). Further, in experiment [5], the NADPH fluorescence slope is -5.6e-05 (inactive). In addition, the slope in experiment [6] was 0.0056 (inactive).
In the case of `O=P(O)(CCc1ccccc1)CN1CCCCC1`, in experiment [1], the cell count came to 446. The inhibition is -6.3% (inactive) in experiment [1], -137% (inactive) in experiment [3], -8.42% (inactive) in experiment [7] and -0.191% (inactive) in experiment [8]. Besides, the inhibition of aggregation in experiment [2] is -8.7% (inactive). The nuclei count in experiment [2] came out at 100%; in experiment [3], 108%. In addition, the fluorescence slope in experiment [4] is -0.419 (inactive). Also, the NADPH fluorescence slope in experiment [5] was 5e-05 (inactive). For the same compound, the slope in experiment [6] was 0.00723 (inactive).
